KB-V1 MDR tox = KB-V1 MDR subline cytotoxicity; KB-V1 MDR cells viability, CellTiter-Glo, 72 h; Potency, µM (top dose mostly 46.1 µM), hits mostly cytotoxic; 3.4% of 400,000 active; AID 1347076; also: nearly all actives have a fitted effect of over 60% in size
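Cells of the MDR subline KB-V1 are plated, dosed with compound at multiple concentrations, and incubated 72 h at 37 degrees C; CellTiter-Glo is then added and luminescence read after 10 min.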
HT1080 IDH1KD tx = toxicity to HT-1080 IDH1 knockdown cells (counter line); AID 686971; 2% of 360,000 active; Potency, µM (doses to about 46.1 µM), inactives show top-dose activity, negative = toxicity, usual class: cytotoxic; HT-1080 IDH1 knockdown viability, ATP luminescence, 48 h;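 also: 0% = DMSO wells and -100% = cell-free medium wells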
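Assay cells: HT-1080 with IDH1 knockdown, 750 per well, RPMI/5% FBS. Exposure: 48 h at 37 °C following 2 h pre-incubation. Read: CellTiter-Glo luminescence; fitted concentration-response, curve class assigned.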
HT1080NT lethal = kills 2HG-producing HT-1080-NT fibrosarcoma cells. AID 686970. 1.6% of 360,000 active. HT-1080-NT fibrosarcoma viability, CellTiter-Glo ATP luminescence, 48 h. Potency, µM (titrated, usually from 46.1 µM), for inactives: top-dose activity, negative = less viability, usual class: cytotoxic;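 also: NT is the 2HG producing partner of a matched IDH1 knockdown line; 0% = DMSO-treated cells and -100% = media-only wells without cells; nearly all actives have a fitted effect of over 55% in size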
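Fibrosarcoma NT cells, 750 per well in 5% FBS RPMI, were exposed to compound for 48 hours. Viability: CellTiter-Glo luminescence.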
TDP1 cell noCPT = qHTS for Inhibitors of human tyrosyl-DNA phosphodiesterase 1 (TDP1): qHTS in cells in absence of CPT; DT40 Tdp1-/- hTDP1 cells, no CPT, ATP luminescence, 48 h; Potency, µM (doses to about 46.2 µM), for inactives: at the top dose activity change, negative = growth inhibition, actives largely listed as inhibitors; 15% of 420,000 active; AID 686978, 2013; also: nearly all actives have a fitted effect of over 55% in size
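Growth of hTDP1-complemented DT40 Tdp1-knockout cells is measured by ATP luminescence after at least 48 hr compound exposure at 37 °C, with DMSO substituting for the 20 nM CPT used in the parallel screen.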
DT40 TDP1 CPT = DT40-hTDP1 cell growth loss with CPT | AID 686979 | 12% of 420,000 active | chicken DT40 Tdp1-/-;hTDP1 cells + 20 nM CPT, ATP luminescence, 48 h | Potency, µM (doses to about 46.2 µM), for inactives: top-dose activity change, negative = growth inhibition, usual class: inhibitors; also: nearly all actives have a fitted effect of over 55% in size
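Chicken DT40 Tdp1-/- cells stably complemented with human TDP1 were seeded at 400 cells/well in medium containing 20 nM camptothecin, exposed to pin-transferred compounds, and grown at 37 °C for at least 48 hr. Viability was read as ATP luminescence.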
KB-3-1 cytotox = KB-3-1 parental cell cytotoxicity. 1.4% of 400,000 active. Potency, µM (series often up to 46.1 µM), actives largely listed as cytotoxic. KB-3-1 viability, CellTiter-Glo ATP luminescence, 72 h; also: nearly all actives have a fitted effect of over 60% in size
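Viability of parental KB-3-1 cells, measured by CellTiter-Glo luminescence, followed a 72 h incubation at 37 °C with pinned compounds in phenol-red-free DMEM containing 10% FBS.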
* = called active by the depositor; i = inactive; ? = inconclusive; . = no result given; [ ] = dose if it differs, or a comment. Rows were chosen to be rich in hits. Some 19% of all compounds tested hit in one or more screens of this group. Calls follow the shape of the dose curve; as a rule, active = well fitted curve in the direction sought with a large enough effect; inconclusive = small, poorly fitted or top-dose-only effect, or another doubt; inactive = no such curve, though single readings can be large; an effect the other way counts as inactive or inconclusive. Unless noted, % is scaled to controls: 0 for no effect and ±100 for the full control effect; potency is read from the fitted curve at half-maximal effect.

SMILES	KB-V1 MDR tox	HT1080 IDH1KD tx	HT1080NT lethal	TDP1 cell noCPT	DT40 TDP1 CPT	KB-3-1 cytotox
O=C(N/N=C\c1ccc(Sc2ccccn2)o1)c1cccc(Br)c1	23.1µM*	2.2%	-10.7%	-8.1%	0.9%	i
O=[N+]([O-])c1cccc(CN2CCCCCC2)c1	i	0.4%	-0.5%	-7.6%	0.5%	i
CCOc1ccc(NC(=O)CC2Nc3cccc4cccc(c34)NC2=O)cc1 (centres undefined)	i	.	.	16.4µM*	?	i
COc1cc2nc(Cl)nc(N3CCOCC3)c2cc1OC	?	-11.1%	-5.3%	?	?	i
COc1ccc(-c2noc(-c3ccc(NCCc4ccccc4)c([N+](=O)[O-])c3)n2)cc1OC	i	.	.	-20.0%	-18.3%	i
Cc1ccc(S(=O)(=O)N2[C@H](CC(=O)c3cccs3)OC[C@@H]2C(C)C)cc1	18.4µM*	?	?	18.4µM*	?	18.4µM*
O=C(CCN1C(=O)c2ccccc2C1=O)N1CCN(c2ccccc2)CC1	i	1.6%	0.7%	0.7%	1.5%	?
COc1cccc2sc(N(CCN(C)C)C(=O)/C=C/c3cccs3)nc12	i	?	-15.5%	20.6µM*	?	i
COc1ccc(-c2cc(C(=O)N3CCN(c4ccccc4O)CC3)c3ccccc3n2)cc1	?	7.3%	0.2%	?	?	i
CC(=O)c1ccc(N2CCN(C(=O)c3ccc(S(=O)(=O)NCc4ccco4)cc3)CC2)cc1	i	0.7%	-25.2%	16.4µM*	20.6µM*	i
COc1cc(-c2cc(C(=O)Nc3ccncc3)c3ccccc3n2)cc(OC)c1OC	?	-0.8%	1.0%[9.24 µM]	1.3µM*	2.91µM*	i
CC(CS(=O)(=O)c1ccc2c(c1)NC(=O)CS2)C(=O)NCc1ccccc1Cl (centres undefined)	i	-5.5%	5.2%	-1.0%	?	i
COc1ccc(NC(=O)CN2C(=O)NC(C)(C3CC3)C2=O)cc1S(=O)(=O)N1CCOCC1 (centres undefined)	i	1.3%	7.9%	20.3%	9.0%	i
COCc1ccc(CN2CCCC(C(=O)Nc3ccc(-c4cccc(OC)c4)cc3)C2)o1 (centres undefined)	i	?	?	14.6µM*	?	i
OCC1OC(n2cnc3c(/C=C(\O)c4ccccc4)ncnc32)C(O)C1O (centres undefined)	?	14.6µM*	?	1.46µM*	1.3µM*	?
CCCCNc1cccc2c1S(=O)(=O)N(CCCC)CC(COCc1ccccc1)O2 (centres undefined)	i	-10.1%	-4.2%	16.4µM*	?	i
C=C1C=C(C)n2ncc(C(=O)Nc3ccc(F)cc3F)c2N1	i	.	.	4.0%	0.8%	i
Cc1sc2ncnc(SCC(=O)NC(C)C(C)C)c2c1C (centres undefined)	i	2.3%	7.3%	16.4µM*	16.4µM*	i
COc1cc(CNC(=O)Nc2nnc([C@@H]3C[C@H](O)[C@@H](CO)O3)s2)cc(OC)c1OC	i	6.7%	?	10.6%	11.2%	i
Cc1cccc(CCNC(=O)c2sc3nc4n(c(=O)c3c2C)CCCC4)c1	i	.	.	?	18.4µM*	i
CC(=O)N1CCCc2cc(S(=O)(=O)N3CCC(C(=O)Nc4ccc(C)cc4Cl)CC3)ccc21	i	.	.	16.4µM*	14.6µM*	i
CCC(C)Nc1nc(N)c([N+](=O)[O-])c(Nc2ccccc2OC)n1 (centres undefined)	?	20.6µM*	?	?	?	i
Cc1cc(-c2nnc(SCC(=O)c3ccc4c(c3)OCCO4)o2)no1	i	15.1%	-5.6%	7.6%	7.1%	i
CC(=O)N1CCc2cc(CNS(=O)(=O)c3ccccc3C(F)(F)F)ccc21	.	.	.	0.5%	-2.3%	.
Cc1nn(C)c(C)c1CN(Cc1nc(-c2cc(F)ccc2F)oc1C)C1CC1	16.4µM*	?	-15.9%	?	?	i
CCc1nc2c(OCc3ccc(C(=O)OC)cc3)cccn2c1N(C)C(=O)CC(C)C	i	5.8%	2.3%	?	?	i

Screening results: PubChem, National Center for Advancing Translational Sciences (NCATS)
